# In PubChem BioAssay (NCATS):
# The source made the active and inactive calls. Calls come from the whole dose curve; as a rule, active = well fitted curve in the direction sought with a large enough effect; inconclusive = small, poorly fitted or top-dose-only effect, or another doubt; inactive = no such curve, though single readings can be large or run the other way.
# Target: Alpha-galactosidase (Coffea arabica) (UniProt Q42656)
# Experiment: Counterscreen for Glucocerebrosidase Inhibitors: qHTS Assay for Coffee Bean alpha-Galactosidase at pH 4.5 (AID 957);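 note: plate controls were enzyme alone for no effect and no enzyme for full effect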
# Settings: purified coffee bean alpha-galactosidase, fluorogenic substrate; series mostly up to 76.9 µM; activity change, negative = inhibition: at the top concentration
# Procedure, shortened: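 Green coffee bean enzyme (2 nM final) was incubated with compounds (0.7 nM to 77 uM) and 4-methylumbelliferyl alpha-D-galactopyranoside (80 uM final) in 50 mM citric acid, 0.005% Tween-20, pH 4.5, 20 min at room temperature; AC50 from Hill fits.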
# Sequence of Alpha-galactosidase (Coffea arabica) (Q42656 whole entry, looked up): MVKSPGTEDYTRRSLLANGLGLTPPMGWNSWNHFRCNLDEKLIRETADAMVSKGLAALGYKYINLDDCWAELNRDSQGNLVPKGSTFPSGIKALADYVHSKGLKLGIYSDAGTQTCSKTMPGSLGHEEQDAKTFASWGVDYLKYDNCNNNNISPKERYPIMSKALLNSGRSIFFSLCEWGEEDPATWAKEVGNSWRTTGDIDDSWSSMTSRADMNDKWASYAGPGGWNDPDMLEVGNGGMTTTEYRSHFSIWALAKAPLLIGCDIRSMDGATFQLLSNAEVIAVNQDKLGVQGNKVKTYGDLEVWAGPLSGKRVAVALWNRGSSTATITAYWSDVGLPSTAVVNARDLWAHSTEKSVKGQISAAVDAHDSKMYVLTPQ
SMILES,"activity change, negative = inhibition",outcome
C=Cc1c(C)c2cc3[nH]c(cc4nc(cc5nc(cc1[nH]2)C(C)=C5CCC(=O)O)C(CCC(=O)O)=C4C)c(C)c3C=C,-0.471% (inactive),
Oc1cc(O)c2c(c1)O[C@H](c1ccc(O)c(O)c1)[C@H](O)C2,2.41% (inactive),
CNC[C@H](O)c1ccc(O)c(O)c1,,inactive
CCN(CC)CCOCCOC(=O)C1(c2ccccc2)CCCC1,-1% (inactive),
CN1CCC(=C2c3ccccc3CC(=O)c3sccc32)CC1,0.0208% (inactive),
NC(N)=NC(=O)c1nc(Cl)c(N)nc1N,-3.02% (inactive),
Oc1ccc(O)cc1,-2.91% (inactive),
C(=C\c1ccccc1)/CN1CCN(C(c2ccccc2)c2ccccc2)CC1,-0.977% (inactive),
CCCn1cnc2c1c(=O)n(CCCCC(C)=O)c(=O)n2C,-0.651% (inactive),
COc1ccc2c(c1)c(CC(=O)O)c(C)n2C(=O)c1ccc(Cl)cc1,-1.45% (inactive),
O=C1N(c2ccccc2)c2ccccc2C1(Cc1ccncc1)Cc1ccncc1,-3.24% (inactive),
COc1nc(C)nc(Cl)c1NC1=NCCN1,1.25% (inactive),
CN(C)CCOC(c1ccccc1)c1ccccc1,3.34% (inactive),
OCCN1CCN(CCCN2c3ccccc3C=Cc3ccccc32)CC1,,inactive
COC(=O)[C@@H](N)Cc1ccc(O)c(O)c1,-1.4% (inactive),
COCC(=O)O[C@]1(CCN(C)CCCc2nc3ccccc3[nH]2)CCc2cc(F)ccc2[C@@H]1C(C)C,-8.46% (inactive),
C[C@]12CC[C@@H]3c4ccc(O)cc4CC[C@H]3[C@@H]1CCC2=O,0.518% (inactive),
CN(C)C(=O)Oc1cccc([N+](C)(C)C)c1,1.8% (inactive),
CCCC(C(=O)OCCN(CC)CC)(c1ccccc1)c1ccccc1,-5.24% (inactive),

SMILES,"activity change, negative = inhibition",outcome
O=C(O)CN(CCOCCOCCN(CC(=O)O)CC(=O)O)CC(=O)O,1.22% (inactive),
CN(C)CCCN1c2ccccc2Sc2ccccc21,-0.984% (inactive),
CCOC(=O)C(C)(C)Oc1ccc(Cl)cc1,0.246% (inactive),
NC(=O)CC[C@@H](N)C(=O)O,1.9% (inactive),
NS(=O)(=O)c1cc2c(cc1Cl)NCNS2(=O)=O,-3.42% (inactive),
Clc1ccccc1C(c1ccccc1)(c1ccccc1)n1ccnc1,-13.5% (inactive),
CCNC(=O)N1CCN(CCCC(c2ccc(F)cc2)c2ccc(F)cc2)CC1,-2.7% (inactive),
COc1cc(C(=O)OCCCN2CCCN(CCCOC(=O)c3cc(OC)c(OC)c(OC)c3)CC2)cc(OC)c1OC,-0.976% (inactive),
CCC(=O)c1ccc2c(c1)N(CCCN(C)C)c1ccccc1S2,-2.14% (inactive),
C[C@]12CCC(=O)C=C1CC[C@@H]1[C@@H]2[C@@H](O)C[C@@]2(C)[C@H]1CC[C@]2(O)C(=O)CO,1.07% (inactive),
CCCOc1ccccc1-c1nc2n[nH]nc2c(=O)[nH]1,0.105% (inactive),
Nc1ccn([C@H]2CC[C@@H](CO)O2)c(=O)n1,3.85% (inactive),
Cc1cc(C(C)(C)C)cc(C)c1CC1=NCCN1,0.374% (inactive),
O=C(CCCN1CCC(O)(c2cccc(C(F)(F)F)c2)CC1)c1ccc(F)cc1,-1.42% (inactive),
CC1=C(CC(=O)O)c2cc(F)ccc2/C1=C\c1ccc(S(C)(=O)=O)cc1,-4.62% (inactive),
COc1ccc(CN(CCN(C)C)c2ccccn2)cc1,1.12% (inactive),
CCCCNc1ccc(C(=O)OCCN(C)C)cc1,-0.752% (inactive),
Cc1[nH]c(=O)c(C#N)cc1-c1ccc2nccn2c1,-0.24% (inactive),
